Only some compounds are listed: those with a hit (about 8% of all), similar ones and a draw of the others.
Marburg entry inh: Marburg virus entry inhibition | 1.8% of 300,000 active | Potency, µM (series often up to 37.8 µM), inactives show top-dose activity change, negative = inhibition, hits mostly inhibitors | Marburg virus pseudotyped entry inhibition, cell reporter; calls by dose curve; tested in HEK293 cells; note: potency is the fitted concentration of half-maximal effect; % is set by controls: 0 for no effect and ±100 for the full control effect
HCV inhibitor: inhibitors of hepatitis C virus infection; Potency, µM (titrated, usually from 41.8 µM), for inactives: top-dose activity change, negative = inhibition, most hits filed as inhibitors; AID 651820; Huh7.5.1 HCVcc-Cre infection, luciferase reporter, 44 h; 3.4% of 340,000 active; active = well fitted inhibition curve with a large enough effect; inconclusive = small, poorly fitted or top-dose-only effect, or another doubt; inactive = no such curve, though single readings can be large or run the other way; note: potency is the fitted concentration of half-maximal effect; % is set by controls: 0 for no effect and ±100 for the full control effect
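Compounds are dispensed onto cells plated 4 h earlier at 1,000 per well, with HCVcc-Cre virus (about 0.5 moi) added next. Following 44 h of culture, luminescent signal is measured for 15 sec after 15 min with substrate at room temperature.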
FMDV inh: blocks foot and mouth disease virus; FMDV antiviral cell-based qHTS; Potency, µM (series often up to 57.9 µM), inactives show at the highest dose activity change, negative = inhibition, usual class: inhibitors; 1.2% of 410,000 active; calls by dose curve; tested in HEK293T cells; note: read-out not given here; potency is the fitted concentration of half-maximal effect; % is set by controls: 0 for no effect and ±100 for the full control effect; nearly all actives have a fitted effect of over 45% in size
LASV entry inh: inhibitors of Lassa virus binding or cell entry. Potency, µM (series often up to 37.9 µM), without a hit: at the top dose activity change, negative = inhibition, usual class: inhibitors. 1.2% of 300,000 active. Lassa virus pseudotype entry inhibition, cell reporter; calls by dose curve; tested in HEK293 cells; note: potency is the fitted concentration of half-maximal effect; % is set by controls: 0 for no effect and ±100 for the full control effect; nearly all actives have a fitted effect of over 50% in size
SARS PLpro yeast: blocks SARS-CoV papain-like protease in a yeast assay; S. cerevisiae expressing SARS-CoV PLpro, growth rescue; 0.19% of 330,000 active; Potency, µM (titrated, usually from 32.9 µM), inactives show at the top dose activity, positive = growth rescue, actives largely listed as activators; calls by dose curve; note: potency is the fitted concentration of half-maximal effect; 0% is about no effect; nearly all actives have a fitted effect of over 55% in size
HCMV inh: inhibitors of human cytomegalovirus | HFF cells, HCMV-luciferase reporter, 72 h; hits give low values | 4.5% of 410,000 active | activity change, negative = inhibition, % at 57.5 µM; in the data active = activity change below about -60%; inconclusive = no clear call, values can overlap the other calls; inactive = above about -39%; note: % is set by controls: 0 for no effect and ±100 for the full control effect
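Steps: HFFs plated, 16 h 37C; compounds added; HCMV-luciferase added to MOI 1 PFU/cell; 72 h 37C; OneGlo reagent, 5 min room temperature; luminescence read, normalized to controls.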
Active calls of the source: *; ? = inconclusive; . = no result given; ! = not confirmed by another sample; [ ] = dose if it differs, or a comment.

SMILES | Marburg entry inh | HCV inhibitor | FMDV inh | LASV entry inh | SARS PLpro yeast | HCMV inh
CCOc1ccc(NC(=O)Cn2c(=O)n(CC(=O)NCCc3ccccc3)c(=O)c3sccc32)cc1 | -16.3%[46.1 µM] | . | -16.7% | 2.9%[46.1 µM] | . | ?
CC(C)CNc1ncnc2c1ncn2[C@H]1CN(Cc2ccc3c(c2)OCO3)C[C@@H](CO)O1 | . | . | -23.8% | . | . | -66.2*
O=C(Cn1c(=O)n(Cc2ccc3c(c2)OCO3)c(=O)c2ccc(C(=O)NC3CCCCC3)cc21)Nc1ccccc1F | 9.3%[46.1 µM] | . | 67.1% | -4.9%[46.1 µM] | . | -8.6
COc1cc(OC)cc(-c2c(-c3cccs3)c3cc(-c4cnc(OC)nc4)ccc3n2C)c1 | . | ? | ? | . | -0.6% | -78.5*
O=C(N/C(=C\c1ccc([N+](=O)[O-])cc1)C(=O)N1CCOCC1)c1ccco1 | -5.8%[46.1 µM] | -7.4% | -0.5% | 0.0%[46.1 µM] | 1.1% | 34.8
CCOc1cc(/C=N/NC(=O)c2ccc(CN3CCOCC3)cc2)ccc1OC | ? | ? | ? | 1.9% | 0.4% | -25.7
CCOC(=O)c1noc2ncn(CC(=O)Nc3ccc(OC)c(Cl)c3)c(=O)c12 | . | . | -22.6% | 14.6%[46.1 µM] | . | -2.4
Cc1ccc(C(=O)NCC(C)(C)N2CCOCC2)s1 | 9.3% | 20.7% | 8.6% | -2.2% | 0.1% | 54.4
CCc1ccc(CNc2ncc(-c3cccc(OC)c3)n2C)cc1 | ? | . | -28.8% | ? | . | -35.8
O=C(C=Cc1ccccc1)NCCNC(=O)C=Cc1ccccc1 | ? | 19.3% | -5.5% | 18.6%[46.1 µM] | . | -68.9*
COc1cc(-c2cccc([C@H]3[C@@H]4C=CC[C@@H](C)[C@@H]4C(=O)N3Cc3ccccc3)c2)cc(OC)c1OC | . | 10µM* | -1.8% | . | 1.5% | -1.7
COc1ccccc1CNCC(O)Cn1c2ccccc2c2ccccc21 (centres undefined) | 8.2µM* | 11.2µM* | ? | 16.4µM* | -0.7% | -99.2*
O=C(C1CCN(S(=O)(=O)c2ccccc2F)CC1)N1CCc2ccccc21 | . | 14.2% | -17.7% | . | -0.9% | -67.9*
C#CCN(C[C@@H]1[C@@H](OC(=O)Nc2cccs2)[C@@H](OC(=O)Nc2cccs2)Cn2c(=O)ccc(=O)n21)S(=O)(=O)c1ccc(C)cc1 | . | . | ? | . | . | -103.5*
COc1cc(/C=N/Nc2nc(N3CCCC3)nc(N3CCCC3)n2)ccc1O | -4.4% | ? | -18.9% | -18.5% | 0.9% | 6.6
Cc1ccc(S(=O)(=O)c2cn(C)c3cc(N4CCN(C)CC4)c(F)cc3c2=O)c(C)c1 | . | 12.6µM* | 12.2% | . | 7.3% | -20.4
CCOc1ccc(NCc2cccn2-c2nnc(N3CCC(C(=O)NCCc4ccc(OC)c(OC)c4)CC3)s2)cc1 | ? | . | 22.4µM* | . | . | -84.8*
COc1ccccc1NC(=O)N1CCc2[nH]c3ccc(Cl)cc3c2C1 | -22.5% | 11.2µM* | ? | ? | 0.8% | -17.8
COc1ccc(/C=C2\SC(=S)N(CCC(=O)NC3C=CS(=O)(=O)C3)C2=O)cc1 (centres undefined) | . | ? | -2.8% | . | 18.9% | -79.7*
CCCc1nc([N+](=O)[O-])c(S(=O)(=O)c2ccccc2)n1CC(C)C | 11.6µM* | ? | ? | ? | ? | -92.9*
CC(=NCc1ccc2c(c1)OCO2)c1c(O)n(C)c(=O)n(C)c1=O | -8.0% | -18.1% | -5.5% | 3.2% | 3.8% | 15.8
CC1CCCC(C)N1CCCNC(=O)c1cc2c(s1)-c1ccccc1OC2 (centres undefined) | . | ? | -10.6% | . | 15.0% | -33.2
CCC(C)Sc1ccc([C@@H]2[C@@H]3C(=O)N(CC)C(=O)[C@@H]3[C@]3(C(=O)OC)CCCCN23)cc1OC (some centres undefined) | . | 11.2µM* | -24.4% | . | -7.1% | 13.6
CC(=O)c1ccc(NC(=O)C2CCCN(S(=O)(=O)c3cn(C)cn3)C2)cc1 (centres undefined) | . | . | -8.0% | 0.3%[46.1 µM] | . | -5.5
CCn1nc(-c2cccs2)nc2c(=O)n(C)c(=O)nc1-2 | 0.891µM* | 0.562µM* | 1.58µM* | ? | -30.2% | .
SMILES | Marburg entry inh | HCV inhibitor | FMDV inh | LASV entry inh | SARS PLpro yeast | HCMV inh
COc1cccc(O)c1CN1CCC2(CC1)c1ccccc1[C@@H](NC(=O)c1ccsc1)[C@@H]2OC | . | . | -6.8% | . | . | .
CCc1sc(NC(C)=O)nc1-c1ccccc1 | . | 2.8% | 0.4% | . | -1.0% | 22.9
CCOc1ccccc1NC(=O)CSC1=Nc2ccccc2C2=NC(CC(=O)NCc3ccc4c(c3)OCO4)C(=O)N12 (centres undefined) | ? | . | -18.2% | ? | . | 18.2
COc1cc(C(=O)OCc2cccc(S(=O)(=O)N3CCOCC3)c2)ccc1OCC(C)C | . | 10µM* | -3.4% | . | -8.2% | -5.8
CCCOc1ccc(-c2nn(-c3ccccc3)cc2C2NC(=O)NC(C)=C2C(=O)OC(C)C)cc1 (centres undefined) | ? | . | -9.8% | -29.9%[46.1 µM] | . | -34.7
Cc1ccc2nc(CSc3nc(C)ccc3C#N)[nH]c2c1 | 2.31µM* | ? | 8.91µM* | 1.03µM* | -25.4% | 144.2
COc1ccc(C(=O)Nc2ccc(C)cn2)cc1S(=O)(=O)N1CCCc2ccccc21 | -29.9% | 4.47µM* | -23.2% | ? | -2.1% | ?
O=C(CNCCc1ccccc1)Nc1ccc(C(=O)N2CCCCC2)cc1 | 10.9%[46.1 µM] | 16.5% | 15.8% | 1.6%[46.1 µM] | 1.3% | ?
COC(=O)C(NC(=O)c1ccco1)(Nc1nc(C2CC2)cs1)C(F)(F)F (centres undefined) | ? | -11.6% | 13.3% | -1.1% | 1.1% | -66.9*
CCc1ccc(C2C(C(=O)Nc3ccccc3OC)=C(C)Nc3nc(SCc4ccccc4)nn32)cc1 (centres undefined) | -4.5%[46.1 µM] | . | -6.9% | -14.4%[46.1 µM] | . | 11.6
COc1ccccc1OCCn1c(C(C)Oc2ccccc2)nc2ccccc21 (centres undefined) | ? | . | -18.4% | ? | . | -3.5
Cc1ccc(NC(=O)c2ccc(Cl)c(S(=O)(=O)N3CCc4ccccc43)c2)nc1 | ? | ? | -27.0% | ? | . | -78.8*
CCc1ccc(C(=O)COC(=O)c2nn(C)c(=O)c3ccccc23)cc1 | 19.4% | 10.5% | -29.4% | 7.8% | -2.5% | 5.4
CCC(=NCCc1ccccc1)c1c(O)[nH]c(=O)[nH]c1=O | 0.4% | 0.316µM* | -16.0% | 0.3% | -0.5% | 28.4
Cn1ccc2cc(S(=O)(=O)N3CCN(C(=O)Nc4ccccc4F)CC3)ccc21 | . | . | -3.1% | -17.8%[46.1 µM] | . | 6.0
COc1cc(C2c3cc4c(cc3OC(NCc3ccccc3)C2C)OCO4)cc(OC)c1OC (centres undefined) | -27.6% | -8.7% | -17.7% | ? | . | -79.9*
COCCOC(=O)c1c(C)oc2ccc(OC(=O)c3c(OC)cccc3OC)cc12 | ? | 7.94µM* | ? | ? | -4.6% | -10.2
CSc1nnc(-c2sc3cc(C(F)(F)F)cnc3c2-c2ccccc2)n1C | 1.58µM* | ? | -18.5% | ? | -8.9% | ?
CCOc1ccc(NC(=O)CC2C(=O)N(c3cccc(C)c3)C(=O)N2Cc2cccs2)cc1 (centres undefined) | . | . | 11.1% | -7.9%[46.1 µM] | . | 9.8
O=C(Cn1cnc2c(oc3nc4c(cc32)CCCC4)c1=O)Nc1cccc(Cl)c1 | 5.1%[46.1 µM] | 25.1µM* | 11.2% | 1.6% | 1.3% | 34.0
COCCCOc1ccnc(CS(=O)c2nc3ccccc3[nH]2)c1C (centres undefined) | . | ? | 9.9% | . | -17.9% | -65.1*
Cc1cnc(-n2ncc(C(=O)N(CCO)C(C)C)c2-c2cccs2)nc1-c1ccc(F)cc1 | . | . | 21.6% | . | . | .
C=C(C)c1cccc(C(C)(C)NC(=O)Nc2nnc(C(C)C)s2)c1 | . | ? | ? | . | 0.4% | -101.4*
CCOc1ccc(CNC(=O)C2CCN(c3nnc(-n4c(C)ccc4C)s3)CC2)cc1 | 2.4%[46.1 µM] | . | ? | -8.7%[46.1 µM] | . | ?
